A number with no mark means an inactive call. Inconclusive results are not listed. Calls of active or inactive are those of the source. Unless noted, calls follow the shape of the full dose curve.

The target of experiment [1] is Acetylcholinesterase (Homo sapiens) (UniProt P22303). In words: Acetylcholinesterase (AChE) small molecule antagonists: colormetric cell-based qHTS assay (AID 1347395). Also: nearly all actives have a fitted effect of over 30% in size. As to activity, negative = inhibition: % is scaled to controls: 0 for no effect and ±100 for the full control effect. The essentials: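 After overnight attachment at 37 C, SH-SY5Y cells get 30 min compound exposure; detection cocktail (acetylthiocholine, DTNB) then incubates 90 min at 37 C, and absorbance reflects AChE-generated thiocholine.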
Background: qHTS replaces the single test concentration by a dilution series.

Experiment [2] shares this target. The experiment can be described thus: Acetylcholinesterase (AChE) small molecule antagonists: enzyme-based qHTS assay (AID 1347397). Also: nearly all actives have a fitted effect of over 55% in size. As to activity change, negative = inhibition: % is scaled to controls: 0 for no effect and ±100 for the full control effect. Particulars: Potency: AChE enzyme activity inhibition; outcome: AChE enzyme activity inhibition. The essentials: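 Colorimetric DTNB read-out of thiocholine released from acetylthiocholine by recombinant human AChE (50 mU/mL as dispensed). Compounds were preincubated 30 min at RT before substrate/DTNB addition, with a 10 min RT reaction.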

The target is the same in experiment [3]. The experiment can be described thus: Acetylcholinesterase (AChE) small molecule antagonists: fluorescence cell-based qHTS assay (AID 1347398). Also: nearly all actives have a fitted effect of over 50% in size. As to activity change, negative = inhibition: % is scaled to controls: 0 for no effect and ±100 for the full control effect. Particulars: Potency: AChE activity; outcome: AChE activity. An outline of the steps:
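SH-SY5Y, 2,000 cells/well, attached overnight; cmpd 30 min 37 C; acetylthiocholine/Thiolite Green cocktail 40 min RT; fluorescence Ex/Em 490/520 nm.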

Experiment [4] shares this target. The experiment can be described thus: Acetylcholinesterase (AChE) small molecule antagonists: enzyme-based qHTS assay with human liver microsomes (AID 1347399). Also: nearly all actives have a fitted effect of over 60% in size. As to activity change, negative = inhibition: % is scaled to controls: 0 for no effect and ±100 for the full control effect. Particulars: Potency: qHTS inhibition; outcome: qHTS inhibition. An outline of the steps:
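Recombinant human AChE (50 mU/mL in the enzyme mix) and human liver microsomes (0.25 mg/mL final) were preincubated with compound and NADPH (0.25 mg/mL final) for 30 min at 37 C. Acetylthiocholine/DTNB was then added; thiocholine was read colorimetrically after 10 min at room temperature.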

The target of another experiment is Aromatase (Homo sapiens) (UniProt P11511). The experiment can be described thus: qHTS assay to identify aromatase inhibitors (AID 743083; active = well fitted inhibition curve with a large enough effect in the repeat runs; also: potency is read from the fitted curve at half-maximal effect; nearly all actives have a fitted effect of over 55% in size).
Sequence of Aromatase (Homo sapiens) (P11511 whole entry, looked up): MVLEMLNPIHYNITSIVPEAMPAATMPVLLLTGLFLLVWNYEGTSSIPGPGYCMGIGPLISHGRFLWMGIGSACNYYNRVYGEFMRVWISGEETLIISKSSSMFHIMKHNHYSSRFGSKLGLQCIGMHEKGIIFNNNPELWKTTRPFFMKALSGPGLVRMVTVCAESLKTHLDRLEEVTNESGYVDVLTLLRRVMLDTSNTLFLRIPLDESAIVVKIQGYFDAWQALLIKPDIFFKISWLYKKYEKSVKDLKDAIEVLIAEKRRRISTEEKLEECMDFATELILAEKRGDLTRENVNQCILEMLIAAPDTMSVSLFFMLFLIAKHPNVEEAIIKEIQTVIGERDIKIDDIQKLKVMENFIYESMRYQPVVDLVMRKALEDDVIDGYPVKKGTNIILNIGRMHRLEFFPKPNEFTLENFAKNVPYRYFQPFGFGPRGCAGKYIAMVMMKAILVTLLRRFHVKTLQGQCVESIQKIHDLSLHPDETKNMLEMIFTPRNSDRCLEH

Sequence of Acetylcholinesterase (Homo sapiens) (P22303 whole entry, looked up): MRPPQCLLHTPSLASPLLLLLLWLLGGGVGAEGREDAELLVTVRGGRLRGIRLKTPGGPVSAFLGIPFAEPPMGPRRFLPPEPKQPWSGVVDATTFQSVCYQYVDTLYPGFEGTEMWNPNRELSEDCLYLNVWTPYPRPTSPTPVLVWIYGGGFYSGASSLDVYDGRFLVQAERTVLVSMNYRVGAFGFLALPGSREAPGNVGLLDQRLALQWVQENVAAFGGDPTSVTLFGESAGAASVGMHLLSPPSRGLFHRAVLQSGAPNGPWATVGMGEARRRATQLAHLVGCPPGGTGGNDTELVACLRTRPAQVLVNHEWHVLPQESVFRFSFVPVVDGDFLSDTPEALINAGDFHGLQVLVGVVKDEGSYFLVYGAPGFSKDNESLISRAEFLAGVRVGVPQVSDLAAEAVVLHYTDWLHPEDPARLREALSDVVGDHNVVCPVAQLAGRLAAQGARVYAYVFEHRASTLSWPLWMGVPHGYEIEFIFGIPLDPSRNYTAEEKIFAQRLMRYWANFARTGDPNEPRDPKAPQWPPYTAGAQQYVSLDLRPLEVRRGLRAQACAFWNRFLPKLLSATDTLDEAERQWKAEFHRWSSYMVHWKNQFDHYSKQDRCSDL

As for `COC(=O)Nc1nc2ccc(Sc3ccccc3)cc2[nH]1`, the Potency result in experiment [1], in experiment [2], in experiment [3] and in experiment [4] was “inactive” each time.

Take `O=C(O)c1cc2ccccc2cc1O`: the Potency entry in experiment [1], in experiment [2], in experiment [3] and in experiment [4] was “inactive” in each case.

On to `Cc1cccc(C)c1OCC(C)N` (stereo unspecified), for which the compound was called inactive in experiment [1], in experiment [2], in experiment [3] and in experiment [4].

Regarding `O=C(/C=C/c1ccc([N+](=O)[O-])cc1)c1ccccc1`, the Potency result in experiment [1], in experiment [2], in experiment [3] and in experiment [4] was “inactive” each time.

Regarding `C=C(C)[C@@H]1CC=C(C)CC1`, the Potency entry in experiment [1], in experiment [2], in experiment [3] and in experiment [4] was “inactive” each time.

Take `c1ccc2nccnc2c1`: the Potency result in experiment [1], in experiment [2], in experiment [3] and in experiment [4] was “inactive” in each case.

Take `O=C(NCc1ncc(C(F)(F)F)cc1Cl)c1c(Cl)cccc1Cl`: the Potency entry in experiment [1], in experiment [2], in experiment [3] and in experiment [4] was “inactive” each time.

On to `O=C(O)c1cn(C2CC2)c2cc(Cl)c(F)cc2c1=O`, for which the Potency entry in experiment [1], in experiment [2], in experiment [3] and in experiment [4] was “inactive” in each case.

With `CCCCCCC(CO)CCCC` (stereo unspecified), the Potency result in experiment [1], in experiment [2], in experiment [3] and in experiment [4] was “inactive” throughout.

Consider `COC(C)CCO` (stereo unspecified), for which the Potency result in experiment [1], in experiment [2], in experiment [3] and in experiment [4] was “inactive” each time.

On to `CC/C=C\CC1=C(C)CCC1=O`, for which the Potency entry in experiment [1], in experiment [2], in experiment [3] and in experiment [4] was “inactive” throughout.

For the compound `CC(=O)/C=C/C1C(C)=CCCC1(C)C` (stereo unspecified), the Potency result in experiment [1], in experiment [2], in experiment [3] and in experiment [4] was “inactive” in each case.

Take `Cc1ccc(C=O)cc1C`: the Potency result in experiment [1], in experiment [2], in experiment [3] and in experiment [4] was “inactive” each time.

As for `CCCC(O)C(O)CO` (stereo unspecified), the Potency entry in experiment [1], in experiment [2], in experiment [3] and in experiment [4] was “inactive” each time.

On to `CC(=O)Oc1cccc2c1C(=O)c1c(OC(C)=O)cc(C(=O)O)cc1C2=O`, for which the Potency result in experiment [1], in experiment [2], in experiment [3] and in experiment [4] was “inactive” each time.

Consider `CC(C)(C)c1n[nH]c(=O)n(N)c1=O`, for which the Potency entry in experiment [1], in experiment [2], in experiment [3] and in experiment [4] was “inactive” each time.

In the case of `CC(O)CNCC(C)O` (stereo unspecified), the Potency result in experiment [1], in experiment [2], in experiment [3] and in experiment [4] was “inactive” in each case.

With `C[C@@H](Oc1ccc(CNC(=O)c2cccnc2Oc2ccc3c(c2)OCO3)c(F)c1)C(=O)O`, the Potency result in experiment [1], in experiment [2], in experiment [3] and in experiment [4] was “inactive” in each case.

For `COC(=O)CCCCC(=O)O`, the Potency entry in experiment [1], in experiment [2], in experiment [3] and in experiment [4] was “inactive” in each case.

Take `CC1(C)CC(=O)CC(C)(C)N1`: the Potency result in experiment [1], in experiment [2], in experiment [3] and in experiment [4] was “inactive” throughout.

`Cc1ccccc1OCC1CO1` (stereo unspecified): the Potency entry in experiment [1], in experiment [2], in experiment [3] and in experiment [4] was “inactive” in each case.

Take `N[C@H](C(=O)O)c1ccc(O)cc1`: the activity, negative = inhibition in experiment [1] is 0% [at 23.6 µM]. In addition, the activity change, negative = inhibition in experiment [2] is 0.185% [at 23.6 µM]; in experiment [3], 10.4% [at 23.8 µM]; in experiment [4], -0.0013% [at 23.6 µM].

Turning to `Oc1ccc2c(c1)OCO2`, the Potency result in experiment [1], in experiment [2], in experiment [3] and in experiment [4] was “inactive” in each case.

For the compound `Cc1ccccc1C(=O)Nc1ccc(C(=O)N2CCCC(N(C)C)c3ccccc32)cc1` (stereo unspecified), the Potency entry in experiment [1], in experiment [2], in experiment [3] and in experiment [4] was “inactive” in each case.

On to `CC/C=C(\C)C=O`, for which the Potency result in experiment [1], in experiment [2], in experiment [3] and in experiment [4] was “inactive” in each case.

With `C[C@](N)(Cc1ccc(O)cc1)C(=O)O`, in experiment [1], the activity, negative = inhibition was -0.0506% [at 10.5 µM]. Also, the activity change, negative = inhibition was 0.139% [at 10.5 µM] in experiment [2], 3.21% [at 10.5 µM] in experiment [3] and -2.1% [at 10.5 µM] in experiment [4].

`Cc1ccccc1CCO`: the Potency entry in experiment [1], in experiment [2], in experiment [3] and in experiment [4] was “inactive” in each case.

For the compound `C=CC(=O)OCCOC(=O)CCC(=O)O`, the Potency result in experiment [1], in experiment [2], in experiment [3] and in experiment [4] was “inactive” each time.

With `CC1Cc2ccccc2N1NC(=O)c1ccc(Cl)c(S(N)(=O)=O)c1` (stereo unspecified), the Potency result in experiment [1], in experiment [2], in experiment [3] and in experiment [4] was “inactive” each time.

Turning to `O=Cc1ccc(Cl)cc1`, the Potency entry in experiment [1], in experiment [2], in experiment [3] and in experiment [4] was “inactive” throughout.

Regarding `CC(C)(C)CCCCCCOC(=O)c1ccccc1C(=O)OCCCCCCC(C)(C)C`, the Potency result in experiment [1], in experiment [2], in experiment [3] and in experiment [4] was “inactive” in each case.

For the compound `O=C(O)c1ccc(O)cc1O`, the Potency result in experiment [1], in experiment [2], in experiment [3] and in experiment [4] was “inactive” each time.

Consider `Cc1nc(C2CCCCC2)c(-c2ccc(S(N)(=O)=O)c(F)c2)o1`, for which the Potency result in experiment [1], in experiment [2], in experiment [3] and in experiment [4] was “inactive” each time.

Turning to `NC(=O)C1(N2CCCCC2)CCN(CCCC(=O)c2ccc(F)cc2)CC1`, the Potency result in experiment [1], in experiment [2], in experiment [3] and in experiment [4] was “inactive” throughout.

As to `C=C(C)C(=O)OCCOP(=O)(O)OCCOC(=O)C(=C)C`, the Potency result in experiment [1], in experiment [2], in experiment [3] and in experiment [4] was “inactive” in each case.

Turning to `CCC1CO1` (stereo unspecified), the Potency entry in experiment [1], in experiment [2], in experiment [3] and in experiment [4] was “inactive” in each case.

With `c1ccc2cnncc2c1`, the Potency result in experiment [1], in experiment [2], in experiment [3] and in experiment [4] was “inactive” in each case.

For `O=C(O)CCC(=O)C(=O)O`, the Potency entry in experiment [1], in experiment [2], in experiment [3] and in experiment [4] was “inactive” throughout.

Take `O=C1c2ccccc2C(=O)N1SC1CCCCC1`: the Potency in the experiment with Aromatase (Homo sapiens) is 30.6 µM (active).

Consider `CCCC(=O)OCOC(=O)C1=C(C)NC(C)=C(C(=O)OC)C1c1cccc(Cl)c1Cl` (stereo unspecified), for which the Potency result in experiment [1], in experiment [2] and in experiment [4] was “inactive” throughout.

Values taken from PubChem BioAssay (Tox21).
